Compounds with a hit are over-represented: about 21% of the library has one in this group of screens.
NS1 function inh – inhibitors of influenza NS1 protein function | 0.4% of 270,000 active | AID 2326 | Potency, µM (doses to about 46.1 µM); calls by dose curve; note: actives are rising curves; nearly all actives have a fitted effect of over 50% in size
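Recovery from NS1-induced slow growth read by OD600 in budding yeast switched to galactose assay medium (pH 6.0, -URA) at 1:100 dilution. Compound 23 nl per well; the matching strain lacking NS1 serves as control.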
Shiga toxin inh – blocks Shiga toxin action in Vero cells; inhibition, % at 38.7 µM; 9.2% of 290,000 active; Vero cells, Shiga toxin protein synthesis inhibition reporter; in the data active = inhibition mostly above about 28%, no sharp cut-off; inactive = mostly below about 43%
Cycloheximide cs – affects cycloheximide protein synthesis inhibition readout, counter-screen; max response, %; 12% of 300,000 active; cell reporter, cycloheximide protein synthesis inhibition counterscreen; in the data active = max response mostly above about 13%, no sharp cut-off; inactive = mostly below about 14%; note: read at 38.3 µM for the half of the compounds with a filed dose
Pf growth 48h – inhibits P. falciparum growth in the first generation, 48 h | AID 504832 | P. falciparum luciferase growth in erythrocytes, 48 h | Potency, µM (top dose mostly 28.7 µM), actives largely listed as inhibitors | 5.9% of 310,000 active
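Luciferase-expressing P. falciparum in infected erythrocytes (2% hematocrit, 0.1% parasitemia final) in RPMI 1640/0.5% Albumax were exposed to compound for 48 hours at 37 C, 5% CO2; growth read as luminescence.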
Pf growth 96h – inhibits malaria parasite growth, 96 h. P. falciparum luciferase reporter growth, 96 h. Potency, µM (highest dose often 28.7 µM), hits mostly inhibitors. 6.9% of 320,000 active
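Cell-based qHTS: luciferase-tagged P. falciparum in erythrocytes (2% hematocrit, 0.05% parasitemia final) incubated with compounds for 96 hours, 37 C, 5% CO2; luciferase detection reagent then added and luminescence measured.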
A number is an active result; 0 = inactive; ? = inconclusive; - = no result shown; [ ] = another dose, or the depositor's remark. Unless noted, calls come from the whole dose curve; as a rule, active = well fitted inhibition curve with a large enough effect; inconclusive = small, poorly fitted or top-dose-only effect, or another doubt; inactive = no such curve, though single readings can be large or run the other way.

SMILES | NS1 function inh | Shiga toxin inh | Cycloheximide cs | Pf growth 48h | Pf growth 96h
O=C(NCC1CCCN(C(=O)Cc2ccccc2Cl)C1)c1ccc(F)cc1 (stereo unspecified) | 0 | 0 | 0 | ? | ?
CCCn1cc(CN2CCC(Oc3ccc(C(=O)N4CCCC4)cc3)CC2)c(C)n1 | 0 | 0 | 0 | 0 | 10.4µM
OCc1cc(-c2ccccn2)no1 | - | - | - | ? | 0
CC(Oc1ccccc1)C(=O)N=C1SC2CS(=O)(=O)CC2N1c1cccc(F)c1 (stereo unspecified) | 0 | 0 | 0 | 0 | 0
N#Cc1ccccc1OCC(=O)N1CCc2ccccc2C1 | 0 | 0 | 0 | ? | ?
CC(C)(C)NS(=O)(=O)c1ccc(CCC(=O)Nc2cc(Cl)ccc2Oc2ccccc2)cc1 | 0 | 0 | 0 | 4.1µM | -
Cc1ccc(-c2c(C)n([O-])c3c([n+]2=O)CCCCC3)o1 | 0 | 0 | 0 | 0 | 0
N/C(Cc1ccc([N+](=O)[O-])cc1)=N\OC(=O)CC1CCCCC1 | 0 | 0 | 0 | 13µM | ?
O=c1c([N+](=O)[O-])c(N2CCOCC2)c2ccccc2n1-c1ccccc1 | 0 | 0 | 0 | 0 | 0
O=[N+]([O-])c1ccc(O)c(C=Nc2ccc3c(c2)OCO3)c1 | 0 | 16.1 | 23.6 | 0 | 0
CCOc1ccc(-n2nc(C(=O)N3CCN(CC)CC3)c3ccccc3c2=O)cc1 | 0 | 0 | 0 | 4.15µM | ?
CC(C)CC(=O)Nc1ccc(C(=O)Nc2cccc(O)c2)cc1 | 0 | 74 | 32 | 0 | ?
CC(C)(C)c1ccc(C(=O)/C=C2\NC(=O)CS2)cc1 | 0 | 0 | 26 | 0 | 0
CCOC(=O)C(C)/C(C)=N/NC(N)=S (stereo unspecified) | 0 | 0 | 0 | 1.31µM | 4.65µM
O=C1/C(=C/c2ccco2)CCc2ccccc21 | 0 | 61 | 77 | 0 | ?
O=C(OCC(=O)N1CCCC1)c1cc(Cl)ccc1[N+](=O)[O-] | 0 | 0 | 0 | 0 | 0
COCCNC(=O)/C(C#N)=C/C=C/c1ccccc1 | - | 0 | 17 | 13µM | ?
O=C1CCCC2=C1C(c1ccco1)Nc1ccc3ccccc3c12 (stereo unspecified) | 0 | 44.8 | 33.2 | ? | 0
Oc1ccccc1Nc1nc(NCc2ccccc2)c2ccccc2n1 | 0 | 0 | 0 | 0.329µM | 0
CCOc1ccc(S(=O)(=O)N2CCCCC2)cc1NC(=O)CN1C(=O)NC(CC)(c2ccccc2)C1=O (stereo unspecified) | 0 | 0 | 0 | 4.7µM | 12µM
CC(NC(=O)CCc1nnc(-c2ccc(-c3ccccc3)cc2)o1)c1nccs1 (stereo unspecified) | 0 | 0 | 14 | 0 | 0
Cc1nc2ccccc2c(=O)n1/N=C/c1ccc2ccccc2c1O | 0 | 74 | 46 | ? | ?
CN(Cc1ccccc1)C(=O)COC(=O)c1ccc(=O)n(Cc2ccccc2)n1 | - | - | - | ? | 0
CCO[C@@H]1OC(C(=O)O)=C[C@H](C2CC2)[C@H]1CCCO | 0 | 0 | 0 | 0 | 0
O=C(CN1CCNCC1)NCCSc1ccc(Cl)cc1 | - | 0 | 0 | 0 | 0
SMILES | NS1 function inh | Shiga toxin inh | Cycloheximide cs | Pf growth 48h | Pf growth 96h
COc1ccccc1CNC(=O)COc1ccc(S(=O)(=O)N2CCCC2)cc1 | 0 | 0 | 0 | 13µM | 0
CC(C)(C)NC(=O)CN(Cc1ccccc1)S(=O)(=O)c1ccccc1 | 0 | 0 | 0 | 0 | ?
Cc1ccsc1C(=O)NNC(=S)NC1CCCCC1 | 0 | 37.1 | 38.1 | 0 | 9.28µM
CC1(C)CC(=O)C=C(c2ccc(I)cc2)C1 | - | - | - | 4.65µM | ?
Cc1ccc(Cc2cnc(NC(=O)c3ccco3)s2)cc1 | 0 | 67 | 35 | 0 | -
CCOc1ccc(C(=O)NNC(=O)CN2C(=O)NC3(CCCC3)C2=O)cc1 | - | - | - | 0 | 0
Cc1c(-c2ccco2)[n+](=O)c2c(n1[O-])CCC2 | 0 | 0 | 0 | 0 | 15µM
COc1ccc(NC(=O)c2c(NC(=O)CNCC(C)C)sc3c2CCC3)c(OC)c1 | 0 | 0 | 0 | 9.3µM | 0
Cc1cccc(/C=C/C(=O)c2ccc(N3CCOCC3)cc2)c1 | 0 | 45.3 | 14.1 | 0 | 0
O=C(NC1CCN(Cc2ccccc2Cl)CC1)c1ccccc1 | 0 | 0 | 0 | ? | ?
CCCN1CCC(=O)N(CCO)CC1 | 0 | 0 | 0 | 0 | 0
COc1cc(NC(=S)Nc2cccc(C)n2)cc(OC)c1OC | 0 | 0 | 0 | 0 | 0
O=C(O)CN1C(=O)CSc2ccccc21 | 0 | 0 | 0 | 0 | ?
O=c1c2[nH]c3cccc(Cl)c3c2ncn1Cc1ccco1 | 0 | 0 | 0 | 0 | 0
O=C(COc1ccccc1[N+](=O)[O-])NCc1cccnc1 | 0 | 0 | 0 | 0 | 0
COP1(=O)CC(O)C(O)C(COCc2ccccc2)O1 (stereo unspecified) | - | 0 | 0 | - | -
Cc1onc(-c2c(F)cccc2Cl)c1C(=O)NC(=S)NC1CCSC1=O (stereo unspecified) | 0 | 0 | 0 | 0 | 0
Cc1ccc(S(=O)(=O)NC2CCCC2)cc1C | 0 | 0 | 0 | - | 0
Cc1cccc(OCC(=O)NCc2ccc(F)cc2)c1 | 0 | - | 0 | 0 | 0
CCOC(=O)N1CCN(C(=O)c2ccc3c(c2)NC(=O)/C(=C\c2cccc(C)c2)S3)CC1 | 0 | 0 | 0 | ? | ?
CCCCc1c(C)[nH]c2nc3ccccc3n2c1=O | 0 | 0 | 0 | 0 | 0
Cc1cccc(CCNC(=O)c2cc(=O)[nH]c3ccc(Br)cc23)c1 | 0 | 0 | 0 | 0 | 10µM
O=C(Nc1cccc(F)c1)c1ccc(Cn2cc([N+](=O)[O-])cn2)o1 | - | 0 | 0 | 0 | ?
O=C(/C(=C/c1ccc(Cl)cc1)c1nc2ccccc2[nH]1)c1cccs1 | 0 | 0 | 62 | 1.7µM | -
CCN1C(=O)/C(=C/c2cccs2)SC1=Nc1ccc(OC)cc1 | 0 | 0 | 0 | 0 | 4.7µM
SMILES | NS1 function inh | Shiga toxin inh | Cycloheximide cs | Pf growth 48h | Pf growth 96h
Cc1ccc(OCCCC(=O)Nc2ccc(S(N)(=O)=O)cc2)cc1 | - | 0 | 0 | 0 | 14.7µM
COC(=O)C1CCN(C2CC(=O)N(c3cc(C)cc(C)c3)C2=O)CC1 (stereo unspecified) | - | 0 | 0 | 0[5.75 µM] | 0
Cc1ccccc1Oc1nc2c(C)cccn2c(=O)c1/C=C(\C#N)C(=O)NC1CCS(=O)(=O)C1 (stereo unspecified) | 0 | 0 | 0 | 5.86µM | 11.7µM
O=C(CCCN1C(=O)/C(=C/c2ccccc2Cl)SC1=S)NCCCN1CCOCC1 | 0 | 0 | 0 | 12µM | ?
C/C=C(\CS(=O)(=O)c1ccccc1)S(=O)(=O)c1ccccc1 | 0 | 44 | 15 | ? | 0
C=CCn1c(SCC(=O)Nc2ccc3c(c2)OCO3)nnc1-c1ccccc1O | 0 | 0 | 0 | ? | 0
COc1ccc(NS(=O)(=O)c2cccc(C(=O)NCC(c3ccc(F)cc3)N3CCOCC3)c2)cc1 (stereo unspecified) | 0 | 0 | 0 | ? | ?
CN(C(=O)COc1coc(CN2CCN(c3ccccc3)CC2)cc1=O)c1ccccc1 | - | - | - | 0 | 13µM
CCCCN(C)C(=O)c1nc2ccccn2c1CN1CCC[C@H]1C(=O)OC | 0 | 0 | 0 | 0 | ?
O=C(OCc1ccccc1)/C(=C/c1cccc2ccccc12)NC(=O)c1ccccc1 | 0 | 0 | 0 | 6.6µM | ?

Assay outcomes deposited in PubChem BioAssay by National Center for Advancing Translational Sciences (NCATS).
